# Experimental data from PubChem BioAssay (Tox21).
# Several values for one entry are separate records, joined by “and”; a condition that tells them apart may be missing. Equal entries are not always repeated. Records with an inconclusive call do not appear. A call without a number means that no potency is given here. More than one record can exist for a structure, and the calls need not agree. Activity calls are given as the source filed them. Unless noted, the call rests on the fitted dose curve.
# Key:
# [1] = Nuclear factor erythroid 2-related factor 2/antioxidant responsive element (Nrf2/ARE) small molecule agonists: qHTS cell viability counter screen in human keratinocytes (AID 1919968; active means well fitted curve in the direction sought with a large enough effect in the repeat runs; an effect the other way counts as inactive or inconclusive; further: nearly all actives have a fitted effect of over 55% in size; further: potency means the concentration at half of the fitted maximal effect)
# Method in brief: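 Measured as CellTiter-Fluor fluorescence, this readout tracks cytotoxicity in the same wells as the ARE-luciferase screen. HaCaT reporter cells (1,500/well) received compounds after a 5 h pre-incubation and were exposed for 23 h.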
# [2] = Nuclear factor erythroid 2-related factor 2/antioxidant responsive element (Nrf2/ARE) small molecule agonists: luciferase reporter gene qHTS assay in human keratinocytes (AID 1919969); further: nearly all actives have a fitted effect of over 35% in size; further: potency means the concentration at half of the fitted maximal effect
# [3] = molecular target: Gonadotropin-releasing hormone receptor (Homo sapiens) (UniProt P30968); test: Human gonadotropin-releasing hormone receptor (GnRHR) small molecule agonists, calcium flux assay in GnRHR-HEK293 cells (AID 1920063); further: nearly all actives have a fitted effect of over 35% in size
# Gonadotropin-releasing hormone receptor (Homo sapiens), sequence (P30968 whole entry, looked up): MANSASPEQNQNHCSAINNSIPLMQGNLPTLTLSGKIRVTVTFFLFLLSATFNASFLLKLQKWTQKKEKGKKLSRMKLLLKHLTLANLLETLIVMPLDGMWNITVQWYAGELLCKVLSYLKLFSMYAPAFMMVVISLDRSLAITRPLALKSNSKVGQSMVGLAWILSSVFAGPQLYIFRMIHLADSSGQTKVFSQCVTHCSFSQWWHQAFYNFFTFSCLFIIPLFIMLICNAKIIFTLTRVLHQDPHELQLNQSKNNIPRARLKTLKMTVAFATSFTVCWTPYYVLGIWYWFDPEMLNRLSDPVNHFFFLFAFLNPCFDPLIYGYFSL
# Method in brief: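 Fluorescence kinetics (480 nm excitation, 540 nm emission; 3 min, 1 s steps) report calcium mobilisation in human GnRHR-HEK293 cells in agonist mode. Dye incubation: 1 h, 37 C.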
# [4] = molecular target: KiSS-1 receptor (Homo sapiens) (UniProt Q969F8); test: Human kisspeptin (KISS1R) small molecule agonists, calcium flux assay in KISS1R-HEK293 cells (AID 1920064; active means well fitted curve in the direction sought with a large enough effect in the repeat runs; an effect the other way counts as inactive or inconclusive)
# KiSS-1 receptor (Homo sapiens), sequence (Q969F8 whole entry, looked up): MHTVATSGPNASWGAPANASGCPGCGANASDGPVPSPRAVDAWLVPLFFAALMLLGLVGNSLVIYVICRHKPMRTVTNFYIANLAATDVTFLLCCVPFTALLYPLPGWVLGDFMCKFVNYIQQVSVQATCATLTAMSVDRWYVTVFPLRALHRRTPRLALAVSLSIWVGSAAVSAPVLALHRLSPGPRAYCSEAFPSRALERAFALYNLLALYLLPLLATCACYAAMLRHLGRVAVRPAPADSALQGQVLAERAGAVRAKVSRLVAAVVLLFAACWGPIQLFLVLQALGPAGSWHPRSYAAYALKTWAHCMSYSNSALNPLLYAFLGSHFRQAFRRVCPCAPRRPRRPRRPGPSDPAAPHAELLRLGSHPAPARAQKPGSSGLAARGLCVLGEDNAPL
# Method in brief: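 Measures KISS1R agonism through calcium-sensitive dye fluorescence in stably transfected HEK293 cells, read for 3 min after pin-tool compound delivery; 15-point titrations in triplicate.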
# [5] = G protein-coupled receptor (GPCR) small molecule agonists, calcium flux assay: HEK293 wild type cell line counter screen (AID 1920065)
# Method in brief: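 Readout: fluorescence at 480 nm excitation/540 nm emission, sampled at 1 s intervals for 3 min. Cells had been cultured 18 h, then dye-loaded 1 h at 37 C before compound or ATP addition.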
# [6] = p53 small molecule agonists, cell-based qHTS assay with human liver microsomes (AID 1963577);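 further: p53 response element beta-lactamase reporter cells with liver microsomes plus NADPH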
# Method in brief: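 With metabolic activation: human liver microsomes (0.5 mg/mL final) plus NADPH (0.5 mg/mL final) added alongside compounds to p53RE-bla cells; 16 h 37 C exposure; beta-lactamase read by LiveBLAzer fluorescence.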
# [7] = p53 small molecule agonists, cell-based qHTS assay with rat liver microsomes (AID 1963578)
# Method in brief: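 Metabolic activation by rat liver microsomes and NADPH, each 0.5 mg/mL final, added right after compounds to p53RE-bla reporter cells (4,000/well, plated 5 h earlier). 16 h at 37 C, then LiveBLAzer substrate for 2 h at room temperature in the dark; fluorescence read-out.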
# [8] = p53 small molecule agonists, cell-based qHTS assay with human liver microsomes: qHTS cell viability counter screen (AID 1963579); further: nearly all actives have a fitted effect of over 45% in size
# Method in brief: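 Metabolic activation used human liver microsomes and NADPH, both 0.5 mg/mL final, over 16 hours at 37 C on p53RE-bla cells (4,000/well). Cytotoxicity measured by CellTiter-Glo luminescence, 30 min at room temperature.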
# [9] = p53 small molecule agonists, cell-based qHTS assay with rat liver microsomes: qHTS cell viability counter screen (AID 1963580); further: nearly all actives have a fitted effect of over 45% in size
# Method in brief: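 p53RE-bla HCT-116 cells were exposed 16 h at 37 C to compounds with rat liver microsomes (0.5 mg/mL) and NADPH (0.5 mg/mL). Viability was measured in the same wells as ATP content by CellTiter-Glo luminescence.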
# [10] = p53 small molecule agonists, cell-based qHTS assay: qHTS cell viability counter screen (AID 1963581); further: nearly all actives have a fitted effect of over 45% in size
# Method in brief: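 In the same plates used for the p53 bla reporter, HCT-116 cells given compounds for 16 h at 37 C received CellTiter-Glo; luminescence was recorded 30 min later at room temperature.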
# [11] = p53 small molecule agonists, cell-based qHTS assay (AID 1963582; active means well fitted activation curve with a large enough effect in the signal ratio in the repeat runs, not every such curve was filed as active; the % refers to the signal ratio)
# Method in brief: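 Compounds are pin-transferred in DMSO onto p53RE-bla cells and incubated 16 h at 37 C. The B/G FRET beta-lactamase substrate is then applied for 2 h at RT and fluorescence recorded.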
# [12] = molecular target: 5-hydroxytryptamine receptor 2A (Homo sapiens) (UniProt P28223); test: 5-hydroxytryptamine receptor 2A (HTR2A) small molecule antagonists, cell-based qHTS assay (AID 1963586); further: nearly all actives have a fitted effect of over 45% in size
# 5-hydroxytryptamine receptor 2A (Homo sapiens), sequence (P28223 whole entry, looked up): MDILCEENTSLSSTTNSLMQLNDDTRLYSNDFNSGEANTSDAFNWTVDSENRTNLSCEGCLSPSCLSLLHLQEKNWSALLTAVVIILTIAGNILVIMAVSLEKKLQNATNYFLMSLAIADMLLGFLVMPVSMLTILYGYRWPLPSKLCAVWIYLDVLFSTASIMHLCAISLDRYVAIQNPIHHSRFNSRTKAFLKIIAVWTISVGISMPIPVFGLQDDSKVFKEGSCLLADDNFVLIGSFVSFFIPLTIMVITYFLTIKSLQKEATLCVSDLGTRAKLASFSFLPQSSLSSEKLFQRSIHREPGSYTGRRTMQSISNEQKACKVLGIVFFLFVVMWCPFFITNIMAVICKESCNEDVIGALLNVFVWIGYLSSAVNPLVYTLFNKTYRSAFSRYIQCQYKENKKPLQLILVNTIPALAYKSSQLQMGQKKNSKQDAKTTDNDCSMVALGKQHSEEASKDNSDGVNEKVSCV
# Method in brief: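 Antagonist-mode intracellular calcium assay: DOI (4 nM) added after 5 min compound pre-incubation at room temperature to dye-loaded HTR2A-CHO cells. Fluorescence followed for 3 min, sampled every second.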
# [13] = molecular target: 5-hydroxytryptamine receptor 2A (Homo sapiens) (UniProt P28223); test: 5-hydroxytryptamine receptor 2A (HTR2A) small molecule agonists, cell-based qHTS assay (AID 1963587); further: nearly all actives have a fitted effect of over 30% in size; further: potency means the concentration at half of the fitted maximal effect
# Method in brief: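 CHO cells stably expressing human HTR2A, plated 18 h, loaded with calcium dye 1 h at 37 C. Agonist mode: compounds added and intracellular calcium fluorescence recorded kinetically for 2 min at 1 sec intervals.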
# [14] = molecular target: Muscarinic acetylcholine receptor M1 (Homo sapiens) (UniProt P11229); test: Cholinergic receptor muscarinic 1 (CHRM1) small molecule antagonists, cell-based qHTS assay (AID 1963588); further: nearly all actives have a fitted effect of over 40% in size; further: potency means the concentration at half of the fitted maximal effect
# Muscarinic acetylcholine receptor M1 (Homo sapiens), sequence (P11229 whole entry, looked up): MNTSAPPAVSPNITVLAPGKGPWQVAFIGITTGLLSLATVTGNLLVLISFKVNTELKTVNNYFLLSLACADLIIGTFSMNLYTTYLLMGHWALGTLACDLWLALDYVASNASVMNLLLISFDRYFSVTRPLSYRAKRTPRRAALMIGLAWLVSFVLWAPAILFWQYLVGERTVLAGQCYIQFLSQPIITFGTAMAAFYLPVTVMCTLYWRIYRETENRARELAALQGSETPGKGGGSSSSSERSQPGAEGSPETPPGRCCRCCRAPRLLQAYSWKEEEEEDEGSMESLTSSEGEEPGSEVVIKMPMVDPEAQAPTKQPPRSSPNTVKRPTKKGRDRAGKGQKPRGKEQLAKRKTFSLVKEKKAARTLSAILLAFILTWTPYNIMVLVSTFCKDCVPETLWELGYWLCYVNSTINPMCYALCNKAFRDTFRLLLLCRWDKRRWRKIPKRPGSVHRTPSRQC
# Method in brief: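 CHRM1-CHO calcium-flux assay, antagonist mode. Cells were seeded 18 h, dye-loaded 1 h at 37 C and given compound for 5 min at RT, then acetylcholine was added at 50nM. FDSS fluorescence was read 3 min; 15 concentrations, three runs.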
# [15] = molecular target: Muscarinic acetylcholine receptor M1 (Homo sapiens) (UniProt P11229); test: Cholinergic receptor muscarinic 1 (CHRM1) small molecule agonists, cell-based qHTS assay (AID 1963589); further: nearly all actives have a fitted effect of over 35% in size
# Method in brief: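 Each compound was tested at 15 concentrations across three independent runs on dye-loaded CHO cells stably expressing human CHRM1, reading intracellular calcium fluorescence kinetically at 1 sec intervals.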
# [16] = cAMP Responsive Elements (CRE) small molecule agonists, cell-based qHTS assay (AID 1963590)
# Method in brief: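 Cell line: CRE-bla HEK 293T; medium DMEM/10% dialyzed FBS/0.1 mM NEAA/1 mM pyruvate/25 mM HEPES; 3 h compound exposure; beta-lactamase FRET readout after 2 h substrate loading at RT.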
# [17] = cAMP Responsive Elements (CRE) small molecule antagonists, cell-based qHTS assay (AID 1963591; active means well fitted inhibition curve with a large enough effect in the signal ratio in the repeat runs, not every such curve was filed as active; the % refers to the signal ratio)
# Method in brief: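 Inhibition of NKH477-driven (0.25 uM final) CRE-beta-lactamase signal in HEK293T cells, 3 h compound exposure at 37 °C, detected by FRET substrate fluorescence.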
# [18] = molecular target: Beta-2 adrenergic receptor (Homo sapiens) (UniProt P07550); test: Adrenergic beta2 receptor (ADRB2) small molecule antagonists, cell-based qHTS assay (AID 1963592); further: series mostly up to about 92 µM; nearly all actives have a fitted effect of over 50% in size
# Beta-2 adrenergic receptor (Homo sapiens), sequence (P07550 whole entry, looked up): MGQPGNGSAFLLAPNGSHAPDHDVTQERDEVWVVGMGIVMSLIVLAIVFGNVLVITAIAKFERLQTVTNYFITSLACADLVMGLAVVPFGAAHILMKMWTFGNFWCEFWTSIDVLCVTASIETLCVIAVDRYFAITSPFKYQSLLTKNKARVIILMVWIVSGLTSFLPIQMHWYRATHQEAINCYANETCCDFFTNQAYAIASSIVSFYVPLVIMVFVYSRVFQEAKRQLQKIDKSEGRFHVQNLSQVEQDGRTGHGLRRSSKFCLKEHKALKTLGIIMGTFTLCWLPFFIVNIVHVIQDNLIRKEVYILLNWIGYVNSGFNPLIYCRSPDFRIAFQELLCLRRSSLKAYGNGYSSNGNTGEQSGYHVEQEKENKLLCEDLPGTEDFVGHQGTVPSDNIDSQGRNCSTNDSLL
# Method in brief: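 Cells (CHO, stable ADRB2 overexpression) incubated 18-20hr at 37C; compounds added from DMSO; agonist mix (1nM isoproterenol, 100uM IBMX, 25uM Ro-20-1724) added; 0.5hr RT; d2-cAMP and anti-cAMP-cryptate added; 1hr RT; 665/615 nm read.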
# [19] = molecular target: Beta-2 adrenergic receptor (Homo sapiens) (UniProt P07550); test: Adrenergic beta2 receptor (ADRB2) small molecule agonists, cell-based qHTS assay (AID 1963593);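 further: CHO cells stably overexpressing human ADRB2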
# Method in brief: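 CHO cells stably over-expressing ADRB2 were plated overnight at 37C, then dosed with compounds plus a stimulation mix containing 100uM IBMX and 25uM Ro-20-1724 for 0.5hr at room temperature. cAMP was measured by HTRF competition, 1hr.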
# [20] = molecular target: D(2) dopamine receptor (Homo sapiens) (UniProt P14416); test: Dopamine D2 receptor (DRD2) small molecule agonists, cell-based qHTS assay (AID 1963594); further: nearly all actives have a fitted effect of over 35% in size
# D(2) dopamine receptor (Homo sapiens), sequence (P14416 whole entry, looked up): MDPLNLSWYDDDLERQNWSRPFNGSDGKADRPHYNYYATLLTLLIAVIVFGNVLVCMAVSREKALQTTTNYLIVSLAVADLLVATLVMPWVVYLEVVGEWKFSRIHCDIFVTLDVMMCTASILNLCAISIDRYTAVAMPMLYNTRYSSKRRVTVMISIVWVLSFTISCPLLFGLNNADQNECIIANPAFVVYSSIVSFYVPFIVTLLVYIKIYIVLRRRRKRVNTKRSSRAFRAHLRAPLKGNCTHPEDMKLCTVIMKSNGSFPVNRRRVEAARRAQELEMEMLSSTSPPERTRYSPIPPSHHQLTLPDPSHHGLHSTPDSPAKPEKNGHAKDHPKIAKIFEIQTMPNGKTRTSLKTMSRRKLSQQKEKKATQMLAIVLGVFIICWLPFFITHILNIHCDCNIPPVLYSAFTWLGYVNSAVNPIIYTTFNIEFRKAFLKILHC
# Method in brief: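 HEK293 cells stably expressing human DRD2, pre-treated with PDE inhibitor Ro20-1724 (0.1 mM final) and compound 10 min at room temperature, then stimulated with NKH477 (200nM […]) for 30 min. cAMP read by HTRF (665/620 nm).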
Structure (SMILES),Potency [1],Potency [2],Potency [3],Potency [4],Potency [5],Potency [6],Potency [7],Potency [8],Potency [9],Potency [10],Potency [11],Potency [12],Potency [13],Potency [14],Potency [15],Potency [16],Potency [17],Potency [18],Potency [19],Potency [20]
O=C(O)Cc1ccc(CCNS(=O)(=O)c2ccc(Cl)cc2)cc1,inactive,inactive,inactive,inactive,inactive,inactive,inactive,inactive,inactive,inactive,inactive,inactive,inactive,inactive,inactive,inactive,inactive,inactive,inactive,inactive
FC(F)(F)c1ccccc1Cl,inactive,inactive,inactive,inactive,inactive,inactive,inactive,inactive,inactive,inactive,inactive,inactive,inactive,inactive,inactive,inactive,inactive,inactive,inactive,inactive
CC(C)(C)c1cc(C(C)(C)C)c(O)c(C(C)(C)C)c1,inactive and 48.6 µM (active),30.6 µM (active),inactive,inactive,inactive,inactive,inactive,inactive,inactive,inactive,inactive,inactive,5.49 µM (active),inactive,inactive,inactive,inactive,inactive,inactive,inactive
Cc1nc(-c2ccc3c(c2)CCN(CCC2CCC(NC(=O)/C=C/c4ccc(F)cc4)CC2)CC3)no1 (stereo not given),inactive,inactive,inactive,inactive,inactive,inactive,inactive,inactive,inactive,inactive,inactive,inactive,inactive,0.266 µM (active),inactive,inactive,inactive,inactive,inactive,inactive
C=CCc1cc(OC)c(O)c(C(=O)NCCO)c1,inactive,inactive,inactive,inactive,inactive,inactive,inactive,inactive,inactive,inactive,inactive,inactive,inactive,inactive,inactive,inactive,inactive,inactive,inactive,inactive
